Results as given in PubChem BioAssay.
Results filed as inconclusive are left out. Calls of active or inactive are those of the source. Unless noted, no stated cut-off is given here; in the data, active means inhibition above about 30%; inactive means the rest.

What was measured:
[1] = reducers of endogenous Her2 protein level, primary screen, SKBR3 breast tumor cells, AlphaScreen, ATP viability (AID 461;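 active means Her2 level under about 52% in both replicate screens, with viability over 70% of control, limit read from the data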;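 on Her2 level: lower value means less Her2 protein in the cells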;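 on viability: percent of carrier control wells set as 100% viability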); details: 18-24 h, measured here: SKBR3 viability, ATP luminescence, at 10 µM
[2] = target: Receptor tyrosine-protein kinase erbB-2 (Homo sapiens) (UniProt P04626); experiment: as above; details: 18-24 h, at 10 µM, stronger effect = lower value
Sequence of Receptor tyrosine-protein kinase erbB-2 (Homo sapiens) (P04626 whole entry, looked up): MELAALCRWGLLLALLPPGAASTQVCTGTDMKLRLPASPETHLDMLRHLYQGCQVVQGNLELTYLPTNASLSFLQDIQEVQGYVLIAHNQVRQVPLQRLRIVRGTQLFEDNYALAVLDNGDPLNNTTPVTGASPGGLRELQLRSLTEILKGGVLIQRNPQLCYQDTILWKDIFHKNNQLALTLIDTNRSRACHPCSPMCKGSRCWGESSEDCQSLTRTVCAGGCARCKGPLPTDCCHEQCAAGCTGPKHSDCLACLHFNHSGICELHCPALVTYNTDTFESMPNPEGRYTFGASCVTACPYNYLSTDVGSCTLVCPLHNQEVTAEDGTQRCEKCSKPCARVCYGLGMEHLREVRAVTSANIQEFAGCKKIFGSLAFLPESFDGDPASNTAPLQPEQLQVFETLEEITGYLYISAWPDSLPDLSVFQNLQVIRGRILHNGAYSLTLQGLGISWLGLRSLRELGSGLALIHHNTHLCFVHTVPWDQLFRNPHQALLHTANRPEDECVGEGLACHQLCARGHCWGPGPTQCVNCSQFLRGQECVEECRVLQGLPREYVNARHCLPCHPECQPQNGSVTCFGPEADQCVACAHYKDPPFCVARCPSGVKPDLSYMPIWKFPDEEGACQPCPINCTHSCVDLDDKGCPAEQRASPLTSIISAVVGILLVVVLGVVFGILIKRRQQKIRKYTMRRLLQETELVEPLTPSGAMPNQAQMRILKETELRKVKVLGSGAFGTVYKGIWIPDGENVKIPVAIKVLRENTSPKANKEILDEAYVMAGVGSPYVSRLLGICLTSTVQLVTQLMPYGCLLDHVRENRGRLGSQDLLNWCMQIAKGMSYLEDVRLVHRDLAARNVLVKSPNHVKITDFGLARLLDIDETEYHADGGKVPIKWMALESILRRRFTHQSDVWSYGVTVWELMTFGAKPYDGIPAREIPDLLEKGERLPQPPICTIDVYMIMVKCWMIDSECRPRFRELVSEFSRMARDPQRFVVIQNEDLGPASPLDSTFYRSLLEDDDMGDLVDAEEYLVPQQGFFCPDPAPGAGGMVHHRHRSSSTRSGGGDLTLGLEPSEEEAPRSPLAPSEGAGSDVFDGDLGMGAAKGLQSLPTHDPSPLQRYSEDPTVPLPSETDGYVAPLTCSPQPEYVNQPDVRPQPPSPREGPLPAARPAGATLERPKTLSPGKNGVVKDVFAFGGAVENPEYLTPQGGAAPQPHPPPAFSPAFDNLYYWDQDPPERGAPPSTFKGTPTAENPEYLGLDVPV

[3] = SK-BR-3 cell growth inhibitors, pilot screen, 24 h, human (AID 572;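 active means viability at or below 10% of carrier control in both of two separate runs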;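 further: compound exposure lasted between 18 and 24 h rather than exactly 24 h; 100% = carrier-treated control wells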); details: SK-BR-3 viability, CellTiter-Glo luminescence, at 10 µM, stronger effect = lower value
[4] = HUVEC growth inhibition – cell-based, human, primary screen (AID 575;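 active means viability at or below 30% in both replicate assays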;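 further: 100% = median of untreated cell wells with 0.1% DMSO on each plate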); details: HUVEC proliferation, CellTiter-Glo luminescence, 72 h; at 10 µM; stronger effect = lower value
[5] = growth inhibitors of H69AR lung tumor, primary screen, human, duplicate replicates (AID 580;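 active means viability at or under a set limit in both replicates, limit being median viability minus 3 SD, cut at about 48% in these data, passing the limit was not always enough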;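 further: 100% = mean luminescence of untreated wells and 0% = no signal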); details: H69AR lung tumor cells viability, ATP luminescence, 72 h; at 10 µM; stronger effect = lower value
[6] = reversal of MRP1-mediated doxorubicin resistance, pilot screen, H69AR cells, doxorubicin co-treatment (AID 601;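 active means viability loss from added drug above about 55%, and viability with drug at most 40%, in both replicates, limit read from the data, passing the limit was not always enough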); details: CellTiter-Glo, 72 h, at 10 µM; for differential viability (reversal): stronger effect = higher value
[7] = 384-well plate pilot, post-Golgi transport modulator project, inhibition of yeast transport mutant growth (AID 636; in the data active means inhibition above about 31%); details: absorbance 615 nm, about 18 h, stronger effect = higher value
[8] = growth suppression of yeast trafficking mutant, preliminary HTS, modulators of trafficking downstream of Golgi apparatus project, 1536-format plate, OD 615 nm (AID 637); details: yeast transport mutant growth, absorbance 615 nm, 18 h; stronger effect = higher value
[9] = OD615 S. cerevisiae growth inhibition, permissive medium, pilot counter-assay, permissive growth control for S. cerevisiae lifespan shortening project (AID 705;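 active means growth inhibition above 25% in both replicates, a cutoff set 3 SD above the mean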); details: OD615, 24 h, at 10 µM, stronger effect = higher value
[10] = Restrictive medium S. cerevisiae growth inhibition, OD615, pilot screen of yeast lifespan reduction project, restrictive growth control (AID 706;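 active means growth inhibition above a set limit, 3 SD over mean compound inhibition, in both replicates, cut at about 43% in these data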;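 further: modified DeaD lifespan yeast strain shifted to restrictive glucose medium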); details: OD615, 48 h, at 10 µM, stronger effect = higher value
[11] = viability gain of MRP-1-high H69AR cells under doxorubicin, pilot screen, MRP-1 activator project, CellTiter-Glo, duplicate (AID 807;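 active means viability increase at or above a cutoff of the median across tested compounds plus 3 SD, cut at about 8.5% in these data, passing the limit was not always enough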;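 further: compound pretreatment 18-22 h then 72 h combined with doxorubicin; 0% = doxorubicin alone and 100% = vehicle without doxorubicin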); details: H69AR viability with doxorubicin, CellTiter-Glo luminescence; at 10 µM; stronger effect = higher value
[12] = growth suppression of beta-catenin knockout HCT116, pilot screen, human colon tumor cells (AID 823;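 active means cell viability at or below a set limit in both duplicate runs, the limit being the all-compound median minus 4 SD, cut at about 23% in these data, passing the limit was not always enough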;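 further: 0% = wells killed by 20 µM Hyamine and 100% = untreated DMSO cell wells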); details: CellTiter-Glo, 60 h, at 10 µM, stronger effect = lower value
[13] = growth suppression of PTEN-deleted HCT116, pilot screen, cell-based, HCT116 clonal line, CellTiter-Glo (AID 824;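 active means viability at or below 27.92% in each of two runs, the all-compound median minus 4 SD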;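 further: 0% = 20 µM Hyamine control and 100% = vehicle cell control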); details: 60 h, at 10 µM, stronger effect = lower value
[14] = inhibitors of the yeast RAM network, pilot screen, dse1pr::URA3 reporter, 5-FOA selection (AID 869;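 active means inhibition over a set limit, the all-compound mean plus 3 SD, in both replicate runs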;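 further: 0% = DMSO wells with no growth and 100% = 10 µM 1-NA-PP1 with full growth; RAM network block rescues cells from 5-FOA so hits raise OD615 growth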); details: S. cerevisiae dse1pr::URA3 5-FOA growth, OD615, 2 d; at 10 µM; stronger effect = higher value; strain carries analog-sensitive mutant Cbk1 kinase
[15] = RAM signaling pathway blockade in yeast – S. cerevisiae, Pdr1DBD-CYC8 efflux-inhibited sensitized strain, primary screen (AID 1298;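 active means RAM network inhibition above 8.4% in each of two replicates, 3 SD over the compound average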;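 further: 0% = DMSO untreated cells without growth and 100% = 10 µM 1-NA-PP1 full growth; higher means more yeast growth rescued from 5-FOA killing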); details: S. cerevisiae cbk1-as DSE1-URA3 strain, 5-FOA growth OD615, 2 d; at 50 µM; stronger effect = higher value
[16] = H69AR cells + 2 uM doxorubicin, measured here: viability with 2 uM doxorubicin, stronger effect = lower value
[17] = H69AR cells, compound alone cytotoxicity

CCOn1c(=O)c(=O)n(OCc2ccccc2)c2ccccc21
86.5%: viability [1]
74.5%: viability [6, 16]
83.6%: viability [6, 17]
inactive: Her2 level [2] 88% | viability [3] 86.5% | viability [4] 78.5% | viability [5] 83.6% | differential viability (reversal) ([6]; H69AR cells + 2 uM doxorubicin) 9.08% | inhibition [7] -2.05% | inhibition [8] -6.33% | growth inhibition [9] -14% | growth inhibition [10] -6.63% | viability increase [11] -3.35% | viability [12] 95.8% | viability [13] 92% | inhibition [14] 2.35% | RAM network inhibition [15] 3.12%

CCOc1cccc(-c2nnc3n2N=C(c2cc(OC)ccc2OC)CS3)c1
active: viability [5] 13.5% | growth inhibition [10] 50.3% | viability [12] 19.4% | viability [13] 21.2%
inactive: Her2 level [2] 83.5% | viability [3] 104% | viability [4] 42.4% | differential viability (reversal) ([6]; H69AR cells + 2 uM doxorubicin) -60.8% | inhibition [7] -5.87% | inhibition [8] 1.75% | growth inhibition [9] 16.2% | viability increase [11] -3.98% | inhibition [14] 1.96% | RAM network inhibition [15] 6.09%
13.5%: viability [6, 17]
74.2%: viability [6, 16]
104%: viability [1]

CC1CCc2nn(CC(=O)Nc3ccc(F)cc3F)cc2C1 (stereo not given)
108%: viability [1]
89.5%: viability [6, 16]
104%: viability [6, 17]
inactive: Her2 level [2] 97.5% | viability [3] 108% | viability [4] 100% | viability [5] 104% | differential viability (reversal) ([6]; H69AR cells + 2 uM doxorubicin) 14.7% | inhibition [7] -0.93% | inhibition [8] -6.72% | growth inhibition [9] -2.97% | growth inhibition [10] -12.2% | viability increase [11] 1.3% | viability [12] 97.8% | viability [13] 98.3% | inhibition [14] 2.21% | RAM network inhibition [15] -0.77%

Cc1cc(C)n2nc(S(=O)(=O)N(C)c3ccccc3)nc2n1
93.9%: viability [6, 16]
inactive: Her2 level [2] 102% | viability [3] 103% | viability [4] 88.2% | viability [5] 94.5% | differential viability (reversal) ([6]; H69AR cells + 2 uM doxorubicin) 0.67% | inhibition [7] -5.6% | inhibition [8] 4.17% | growth inhibition [9] -16.1% | growth inhibition [10] -13.7% | viability increase [11] -1.5% | viability [12] 104% | viability [13] 98.1% | inhibition [14] 3.53% | RAM network inhibition [15] 1.62%
94.5%: viability [6, 17]
103%: viability [1]

Cc1ccc(CCP(=O)(O)CN2CCOCC2)cn1
inactive: Her2 level [2] 87.5% | viability [3] 85% | viability [4] 101% | viability [5] 104% | differential viability (reversal) ([6]; H69AR cells + 2 uM doxorubicin) 12.3% | inhibition [7] -7.57% | inhibition [8] 3.61% | growth inhibition [9] -11.9% | growth inhibition [10] -9.14% | viability increase [11] 0.51% | viability [12] 89.2% | viability [13] 92.3% | inhibition [14] 0.17% | RAM network inhibition [15] -0.42%
91.4%: viability [6, 16]
104%: viability [6, 17]
85%: viability [1]

CC1(C)CC(=O)C=C(Nc2ccc(OCC(F)(F)C(F)F)cc2)C1
95%: viability [1]
89.9%: viability [6, 16]
103%: viability [6, 17]
inactive: Her2 level [2] 104% | viability [3] 95% | viability [4] 92.8% | viability [5] 103% | differential viability (reversal) ([6]; H69AR cells + 2 uM doxorubicin) 12.9% | inhibition [7] 0.38% | inhibition [8] -12.3% | growth inhibition [9] -3.99% | growth inhibition [10] 5.75% | viability increase [11] 1.17% | viability [12] 89.5% | viability [13] 90.2% | inhibition [14] -0.6% | RAM network inhibition [15] 3.07%

O=C1NC2(Nc3ccccc31)C(=O)Nc1ccccc12 (stereo not given)
156%: viability [6, 17]
inactive: Her2 level [2] 83% | viability [3] 99% | viability [4] 86.8% | viability [5] 156% | differential viability (reversal) ([6]; H69AR cells + 2 uM doxorubicin) 58.3% | inhibition [7] -4.86% | inhibition [8] -3.44% | growth inhibition [9] 0.15% | growth inhibition [10] -6.17% | viability increase [11] -3.77% | viability [12] 98.8% | viability [13] 85.2% | inhibition [14] 1.85% | RAM network inhibition [15] 2.35%
97.3%: viability [6, 16]
99%: viability [1]

CC1(C)CC(=O)c2cnc(NC(=O)CCc3ccccc3)nc2C1
inactive: Her2 level [2] 82% | viability [3] 93% | viability [4] 112% | viability [5] 90.2% | differential viability (reversal) ([6]; H69AR cells + 2 uM doxorubicin) 0.98% | inhibition [7] -0.65% | inhibition [8] -4.5% | growth inhibition [9] -7.5% | growth inhibition [10] -11.6% | viability increase [11] 1.81% | viability [12] 97.6% | viability [13] 101% | inhibition [14] 1.27% | RAM network inhibition [15] 6.48%
90.2%: viability [6, 17]
93%: viability [1]
89.2%: viability [6, 16]

CC(C)Sc1nc2c(c(=O)n1-c1ccc(F)cc1)SCC2
81.1%: viability [6, 16]
88.5%: viability [6, 17]
inactive: Her2 level [2] 124% | viability [3] 114% | viability [4] 87.6% | viability [5] 88.5% | differential viability (reversal) ([6]; H69AR cells + 2 uM doxorubicin) 7.33% | inhibition [7] -4.27% | inhibition [8] -4.35% | growth inhibition [9] -4.45% | growth inhibition [10] -19.7% | viability increase [11] -2.6% | viability [12] 84.6% | viability [13] 87.1% | inhibition [14] 0.61% | RAM network inhibition [15] 7.83%
114%: viability [1]

CC(C)(NC(=O)N1CCCC1)c1cccc(C(C)(C)NC(=O)N2CCCC2)c1
90.3%: viability [6, 16]
inactive: Her2 level [2] 81.5% | viability [3] 98% | viability [4] 97.7% | viability [5] 95.5% | differential viability (reversal) ([6]; H69AR cells + 2 uM doxorubicin) 5.27% | inhibition [7] -4.42% | inhibition [8] -4% | growth inhibition [9] 0.795% | growth inhibition [10] 3.39% | viability increase [11] -0.99% | viability [12] 100% | viability [13] 97.4% | inhibition [14] 0.535% | RAM network inhibition [15] 0.88%
95.5%: viability [6, 17]
98%: viability [1]
